Screening data deposited in PubChem BioAssay by National Center for Advancing Translational Sciences (NCATS).
Pf Dd2 growth: qHTS Primary assay for Inhibitors of Plasmodium falciparum Dd2 growth in vitro. P. falciparum Dd2 growth, SYBR Green, 72 h. 120,000 tested, 4.3% active. Potency, µM (top dose mostly 28.9 µM), without a hit: top-dose activity, negative = inhibition, hits mostly inhibitors. AID 1347417, 2020; active = well fitted inhibition curve with a large enough effect;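 note: plate controls were DMSO vehicle for no effect and reference drug for full effect; nearly all actives have a fitted effect of over 65% in size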
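Infected erythrocytes (Dd2, 0.3% parasitemia, 2.5% hematocrit final) are added to compound in RPMI-1640/Albumax II medium, grown 72 h at 37C in low oxygen, then lysed with saponin/Triton-X containing SYBR Green and read by fluorescence.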
An asterisk follows results filed as active; i = inactive; [ ] = remark or other dose. This excerpt belongs to a sample that is enriched for hits. Potency is the fitted concentration of half-maximal effect.

SMILES	Pf Dd2 growth
CC(=O)N[C@H]1C[C@@H](Cc2cc(CN(C)c3ccccc3)on2)C1(C)C	i
CC(C)N1CC2CCC(C1)N2Cc1cccc(-c2ccsc2)c1	11µM*
COc1ccc(-c2nnc3n2CCN(C(=O)c2ccc(F)cc2)C3)cc1	-2%
COc1ccc(OCC(=O)N2CCN(C(=O)c3ccc(OC)c(OC)c3)CC2)cc1	14%
Cc1cccc(C(C(=O)N2CCC(CCn3ccnc3C)CC2)N(C)C)c1 (stereo not given)	7.9µM*
CCCn1ccc2oc(C)c(C(=O)N3CCN(c4ccc(F)cc4)CC3)c2c1=O	-13%
c1ccc(CN2CCNc3cc(Nc4ccc(N5CCOCC5)cc4)ncc3C2)cc1	11µM*
OC[C@@H]1CN(Cc2ccco2)C[C@H]1c1ccccn1	i
Cc1ccc(-c2nc(S(=O)(=O)c3ccc(F)cc3)c(N3CCN(c4ccccc4)CC3)o2)cc1	i
Cc1cc(C)c2c(=O)nc(SCc3ccccc3C)n(C3CC3)c2n1	i
C#C[C@H]1CN2CC[C@H]1C[C@@H]2COC(=O)Nc1ccc(C(C)(C)C)cc1	-15%[44.1 µM]
Cc1cn2c(=O)cc(COc3ccc(C(C)(C)C)cc3)nc2s1	i
Cc1oc2c(c1C(=O)N1CCOCC1)CN(C(=O)c1ccncc1)CC2	-28%
Cc1nc(-c2cccs2)cc([C@H]2CN3CC[C@H]2C[C@@H]3CNS(C)(=O)=O)n1	i
Cn1cnc(S(=O)(=O)N2C[C@@H](Oc3cccnc3)C[C@@H]2C(=O)N2CCOCC2)c1	-3%
O=C(Cn1ncn2nc(-c3cccs3)cc2c1=O)NCc1ccc(Cl)cc1	i
CCc1nc2c(c(-c3ccc(Cl)cc3)n1)CN(C(C)=O)CC2	3%[44.1 µM]
Cc1ccccc1C(=O)Oc1c(Sc2ccccc2)c(C)nn1C(C)(C)C	i
COc1ccc(-c2noc(-c3ccc(NCC4CCCO4)c([N+](=O)[O-])c3)n2)cc1 (stereo not given)	47%
Cc1nc(-c2ccc(F)cc2)cc([C@H]2CN3CC[C@H]2C[C@@H]3CNS(=O)(=O)Cc2ccccc2)n1	i
Cc1ccc(NC(=O)CSc2ccc3nnc(CCNS(=O)(=O)c4ccccc4)n3n2)cc1Cl	-9%
COc1ccc(C[C@H](NC(=O)C2=C[C@@H](NC(=O)Nc3ccc(C)cc3)[C@@H](O)[C@H](O)C2)C(N)=O)cc1	-10%
CCOc1ccc(C2CC(=O)N(c3cccc(F)c3)C3=C2C(=O)OC3)cc1 (stereo not given)	i
CC(C)(Oc1ccc(Cl)cc1)C(=O)Nc1ccc(-c2nc3ncccc3o2)cc1	i
Cc1cc(Cl)cc(Cl)c1CNCC1(O)CCCNC1 (stereo not given)	7.9µM*
SMILES	Pf Dd2 growth
O=C(c1cc(-c2ccc(Cl)cc2Cl)c2nncn2n1)N1CCOCC1	53%
COc1ccc(C(=O)N2CCN(C(=O)COc3ccc(Br)cc3)CC2)cc1OC	36%
CC(C)c1nc2c(c(-c3ccc(O)cc3)n1)CN(Cc1cccnc1)CC2	i
Cc1ccc2ncc(S(=O)(=O)c3ccccc3)c(N3CCCCC3C)c2c1 (stereo not given)	10µM*
C=C[C@H]1CN2CC[C@H]1C[C@@H]2CNC(=O)c1ccc(N(C)C)cc1	-5%[44.1 µM]
NC(=O)C1CCN([C@H]2[C@@H]3OC[C@@H](O3)[C@@H](NC(=O)Nc3cccc(C(F)(F)F)c3)[C@@H]2O)CC1	-21%
Cc1ccc2nc([C@H]3CCN(C(=O)C4CC4)C3)[nH]c2c1	i
CN1C(=O)Cc2cc(S(=O)(=O)N3CCN(c4ccc(Cl)cc4)CC3)ccc21	-1%
Cc1ccc2nc(-c3cc(NC(=O)/C=C/c4ccccc4)ccc3Cl)oc2c1	11µM*
CC(=O)Nc1cc(C(=O)NCc2ccc(F)cc2)ccc1S(=O)(=O)c1ccc(C)cc1	-19%
COc1ccccc1C(=O)N1CCCN(C)c2ccccc21	-12%
COc1ccc(-c2cc([C@H]3CN4CC[C@H]3C[C@@H]4CNC(=O)C(C)(C)C)n(C)n2)cc1OC	i
Cc1ccc(Cl)cc1NC(=O)c1oc2ccc(S(=O)(=O)N3CCCCCC3)cc2c1C	5%
CCCC1(CO)CCCN(Cc2nnc(-c3cccc(F)c3)o2)C1 (stereo not given)	i
Cc1noc(C)c1CC(=O)N1CCCC(c2noc(COc3ccccc3F)n2)C1 (stereo not given)	-3%
CN(Cc1ccccc1)c1ccc(-c2nc(-c3cccnc3)no2)cc1[N+](=O)[O-]	i
CC(=O)Nc1cccc(-c2nccc3c(=O)cc(N4CCOCC4)oc23)c1	-16%[44.1 µM]
CCOc1ccc(Nc2c(S(=O)(=O)c3ccc(C)cc3)cnc3ccc(OC)cc23)cc1	i
CCc1csc(CNC2CCC3(CCNCC3)CC2)n1	-12%
Fc1ccc2nc(CO[C@H]3CN(Cc4cnc5ccccc5c4)C[C@H]3F)[nH]c2c1	-12%[44.1 µM]
COc1c(F)cc(CNCC2(O)CCCNC2)cc1F (stereo not given)	0%
O=C(NCc1ccccc1Cl)c1csc(N2CCN(c3ccc(F)cc3)CC2)n1	i
Cc1ccc2nc(-c3cc(NC(=O)c4ccc5c(c4)OCCO5)ccc3Cl)oc2c1	13%
Cc1ccc(C(=O)NC[C@H]2O[C@@H](CC(=O)N3CCCC3)[C@H](O)[C@@H]2O)cc1	10%[44.1 µM]
Cc1ccc(C(=O)Nc2ccc(S(=O)(=O)N(Cc3ccccc3)c3ccccc3)cc2)cc1	94%
SMILES	Pf Dd2 growth
CN1C(=O)C(CC(=O)NCC2CCCCC2)Sc2ncccc21 (stereo not given)	-15%
Cc1ccc(NC(=O)c2cccn(Cc3ccccc3C)c2=O)c(C)c1	-14%
O=C(CCn1c(=O)c2cccn2c2cccnc21)Nc1ccccc1Br	-5%
c1nc(N[C@@H]2COCC[C@@H]2OCc2cscn2)c2ccsc2n1	-9%
CC(C)NC(=O)Nc1ccc([C@H]2OCC(=O)N(C3CCOCC3)[C@@H]2CO)cc1	1%[44.1 µM]
COc1ccc(CNc2ncnc3c2nnn3C)cc1	i
CCC(=O)C1=C(c2ccc(Cl)cc2)N(C(=O)CC)n2c(C)nnc2S1	2.8µM*
O=C(Cn1c(=O)c2c(n1Cc1ccccc1)CN(Cc1ccccc1)CC2)NCc1cccc(Cl)c1	i
O=C(Nc1ccc(Cl)c(C(F)(F)F)c1)c1ccc2c(c1)CCN2S(=O)(=O)c1ccccc1	8.9µM*
CN1Cc2nc(NCCOc3ccccc3)ccc2OCC1=O	i
CCC(=O)N1[C@H]2CC[C@@H]1c1cnc(-c3ccc(F)cc3)nc1C2	-15%
Cc1ccc(-n2nc(-c3c(C)nc4scc(CC(=O)NCC(C)C)n4c3=O)cc2C)c(C)c1	i
O=C(NCC1CCOCC1)c1ccc(F)cc1	23%
Cc1ccc(-c2[nH]c3ccccc3c2SCCNC(=O)c2ccc(S(=O)(=O)N(C)C)cc2)cc1	8.9µM*
O=c1cc(-c2ccccc2)nc(SCc2nc(-c3ccc(Cl)cc3)no2)[nH]1	20%
COc1ccccc1CN1CCNc2cc(Nc3ccccc3)ncc2C1	6.3µM*
CCOC(=O)C1CCCN(S(=O)(=O)c2cc(Br)cc3c2N(C(=O)CC)CC3)C1 (stereo not given)	3.5µM*
Cn1ncc2c(N3CCN(c4cccc(Cl)c4)CC3)ncnc21	8%
